The labels stand for the following.
T1: RBFOX1 RRM RbFoxmut (Fox-RRM*) (Homo sapiens, UniProt Q9NWB1 109-208, R118D;E147R;N151S;E152T)
T1 sequence: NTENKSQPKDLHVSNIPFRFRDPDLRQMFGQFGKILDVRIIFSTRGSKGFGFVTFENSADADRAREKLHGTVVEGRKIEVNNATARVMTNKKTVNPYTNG

B1: UCGAGAA (DNA:RNA)
RNA: GGGAGACCGGAAUUCAGAUUGUCCUCGAGAAUUAAAUCCCGUCGUAGCCACCA
DNA 1: CAATCTGAATTCCGGTCTCCC
DNA 2: TGGTGGCTACGACGGGATT
B2: UUUCGCU (DNA:RNA)
RNA: B1 RNA with C26U, G27U, A28C, A30C, A31U
DNA 1: CAATCTGAATTCCGGTCTCCC
DNA 2: TGGTGGCTACGACGGGATT
B3: GAACGUU (DNA:RNA)
RNA: B1 RNA with U25G, C26A, G27A, A28C, A30U, A31U
DNA 1: CAATCTGAATTCCGGTCTCCC
DNA 2: TGGTGGCTACGACGGGATT
B4: UGGACCG (DNA:RNA)
RNA: B1 RNA with C26G, G29C, A30C, A31G
DNA 1: CAATCTGAATTCCGGTCTCCC
DNA 2: TGGTGGCTACGACGGGATT
B5: UUGAACC (DNA:RNA)
RNA: B1 RNA with C26U, G29A, A30C, A31C
DNA 1: CAATCTGAATTCCGGTCTCCC
DNA 2: TGGTGGCTACGACGGGATT
B6: UGGAACG (DNA:RNA)
RNA: B1 RNA with C26G, G29A, A30C, A31G
DNA 1: CAATCTGAATTCCGGTCTCCC
DNA 2: TGGTGGCTACGACGGGATT
B7: UUAAACG (DNA:RNA)
RNA: B1 RNA with C26U, G27A, G29A, A30C, A31G
DNA 1: CAATCTGAATTCCGGTCTCCC
DNA 2: TGGTGGCTACGACGGGATT
B8: CGAACGU (DNA:RNA)
RNA: B1 RNA with U25C, C26G, G27A, G29C, A30G, A31U
DNA 1: CAATCTGAATTCCGGTCTCCC
DNA 2: TGGTGGCTACGACGGGATT
B9: CGGAACG (DNA:RNA)
RNA: B1 RNA with U25C, C26G, G29A, A30C, A31G
DNA 1: CAATCTGAATTCCGGTCTCCC
DNA 2: TGGTGGCTACGACGGGATT
B10: CCGAACG (DNA:RNA)
RNA: B1 RNA with U25C, G29A, A30C, A31G
DNA 1: CAATCTGAATTCCGGTCTCCC
DNA 2: TGGTGGCTACGACGGGATT
B11: GGAACGU (DNA:RNA)
RNA: B1 RNA with U25G, C26G, G27A, G29C, A30G, A31U
DNA 1: CAATCTGAATTCCGGTCTCCC
DNA 2: TGGTGGCTACGACGGGATT
B12: UGGACGU (DNA:RNA)
RNA: B1 RNA with C26G, G29C, A30G, A31U
DNA 1: CAATCTGAATTCCGGTCTCCC
DNA 2: TGGTGGCTACGACGGGATT
B13: GUUAACG (DNA:RNA)
RNA: B1 RNA with U25G, C26U, G27U, G29A, A30C, A31G
DNA 1: CAATCTGAATTCCGGTCTCCC
DNA 2: TGGTGGCTACGACGGGATT
B14: UUGAACG (DNA:RNA)
RNA: B1 RNA with C26U, G29A, A30C, A31G
DNA 1: CAATCTGAATTCCGGTCTCCC
DNA 2: TGGTGGCTACGACGGGATT
B15: CGCUCCU (DNA:RNA)
RNA: GGGAGACCGGAAUUCAGAUUGUCCCGCUCCUUUAAAUCCCGUCGUAGCCACCA
DNA 1: CAATCTGAATTCCGGTCTCCC
DNA 2: TGGTGGCTACGACGGGATT
B16: GGAGGUA (DNA:RNA)
RNA: B1 RNA with U25G, C26G, G27A, A28G, A30U
DNA 1: CAATCTGAATTCCGGTCTCCC
DNA 2: TGGTGGCTACGACGGGATT
B17: GGCCGUU (DNA:RNA)
RNA: B15 RNA with C25G, U28C, C29G, C30U
DNA 1: CAATCTGAATTCCGGTCTCCC
DNA 2: TGGTGGCTACGACGGGATT
B18: GUUUUCU (DNA:RNA)
RNA: B15 RNA with C25G, G26U, C27U, C29U
DNA 1: CAATCTGAATTCCGGTCTCCC
DNA 2: TGGTGGCTACGACGGGATT
B19: GAACGUG (DNA:RNA)
RNA: B1 RNA with U25G, C26A, G27A, A28C, A30U, A31G
DNA 1: CAATCTGAATTCCGGTCTCCC
DNA 2: TGGTGGCTACGACGGGATT
B20: AGGACCG (DNA:RNA)
RNA: B15 RNA with C25A, C27G, U28A, U31G
DNA 1: CAATCTGAATTCCGGTCTCCC
DNA 2: TGGTGGCTACGACGGGATT
B21: GUGAACG (DNA:RNA)
RNA: B1 RNA with U25G, C26U, G29A, A30C, A31G
DNA 1: CAATCTGAATTCCGGTCTCCC
DNA 2: TGGTGGCTACGACGGGATT
B22: UGAACGU (DNA:RNA)
RNA: B15 RNA with C25U, C27A, U28A, C30G
DNA 1: CAATCTGAATTCCGGTCTCCC
DNA 2: TGGTGGCTACGACGGGATT
B23: CAGAACG (DNA:RNA)
RNA: B15 RNA with G26A, C27G, U28A, C29A, U31G
DNA 1: CAATCTGAATTCCGGTCTCCC
DNA 2: TGGTGGCTACGACGGGATT
B24: GGGAACG (DNA:RNA)
RNA: B15 RNA with C25G, C27G, U28A, C29A, U31G
DNA 1: CAATCTGAATTCCGGTCTCCC
DNA 2: TGGTGGCTACGACGGGATT
B25: GAGAACG (DNA:RNA)
RNA: B1 RNA with U25G, C26A, G29A, A30C, A31G
DNA 1: CAATCTGAATTCCGGTCTCCC
DNA 2: TGGTGGCTACGACGGGATT
B26: AGGAACG (DNA:RNA)
RNA: B15 RNA with C25A, C27G, U28A, C29A, U31G
DNA 1: CAATCTGAATTCCGGTCTCCC
DNA 2: TGGTGGCTACGACGGGATT
B27: AGAACGU (DNA:RNA)
RNA: B15 RNA with C25A, C27A, U28A, C30G
DNA 1: CAATCTGAATTCCGGTCTCCC
DNA 2: TGGTGGCTACGACGGGATT
B28: UGGACAG (DNA:RNA)
RNA: B1 RNA with C26G, G29C, A31G
DNA 1: CAATCTGAATTCCGGTCTCCC
DNA 2: TGGTGGCTACGACGGGATT
B29: CCUUCUU (DNA:RNA)
RNA: B15 RNA with G26C, C27U, C30U
DNA 1: CAATCTGAATTCCGGTCTCCC
DNA 2: TGGTGGCTACGACGGGATT
B30: UCGGAUG (DNA:RNA)
RNA: B1 RNA with A28G, G29A, A30U, A31G
DNA 1: CAATCTGAATTCCGGTCTCCC
DNA 2: TGGTGGCTACGACGGGATT
B31: GAAGCGU (DNA:RNA)
RNA: B15 RNA with C25G, G26A, C27A, U28G, C30G
DNA 1: CAATCTGAATTCCGGTCTCCC
DNA 2: TGGTGGCTACGACGGGATT

Changes are numbered by the printed parent chain; changes in the protein carry UniProt numbers. In all, about 16,000 sequences were measured (“ka relative to ugcaugu”: median about 0.096, highest 2% from about 0.35 on). This excerpt belongs to a sample that is enriched for the highest values.

The target in the assay is T1, RBFOX1 RRM RbFoxmut (Fox-RRM*). Briefly: EMSA; HiTS-Eq, 1 nM pool, 10 min; buffer printed only for the single-RNA assays: 10 mM Tris pH 7.5, 150 mM NaCl, 3.4 mM EDTA, 0.001% NP-40, 30 C. To be noted: tags: His6 N-terminal (pET28a); label: 5' 32P. The method in brief:
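A pool of RNA with 7 randomized nucleotides, 5′-radiolabelled and with DNA-annealed flanks, was equilibrated at 1 nM for 10 min in 50 µL with purified RbFox RRM, wild type or mutant, across increasing protein concentrations. Free RNA was separated by 8% native PAGE, excised, reverse-transcribed, barcoded by PCR and sequenced. Relative association constants were obtained from read-count changes of each RNA species versus the control reaction and normalised to the cognate motif.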
In the case of B1, the binding signal was 0.116 KA relative to UGCAUGU.

For the molecule B2, the binding signal was 0.0799 KA relative to UGCAUGU. To B3 belongs 0.199 KA relative to UGCAUGU; to B4, 0.238 KA relative to UGCAUGU. To B5 belongs 0.129 KA relative to UGCAUGU; to B6, 0.84 KA relative to UGCAUGU; to B7, 0.0812 KA relative to UGCAUGU. As for B8, the binding signal was 0.175 KA relative to UGCAUGU. As for B9, the binding signal is 0.53 KA relative to UGCAUGU.

As for B10, the binding signal is 0.211 KA relative to UGCAUGU. The figure for B11 is 0.415 KA relative to UGCAUGU; for B12 it is 0.147 KA relative to UGCAUGU. To B13 belongs 0.111 KA relative to UGCAUGU; to B14, 0.39 KA relative to UGCAUGU.

Turning to B15, the binding signal was 0.0521 KA relative to UGCAUGU.

On to B16, for which the binding signal was 0.121 KA relative to UGCAUGU. With B17, the binding signal is 0.0754 KA relative to UGCAUGU.

Turning to B18, the binding signal is 0.0724 KA relative to UGCAUGU. Turning to B19, the binding signal was 0.226 KA relative to UGCAUGU. The figure for B20 is 0.183 KA relative to UGCAUGU. To B21 belongs 0.538 KA relative to UGCAUGU. To B22 belongs 0.242 KA relative to UGCAUGU; to B23, 0.168 KA relative to UGCAUGU. As for B24, the binding signal was 0.472 KA relative to UGCAUGU.

As to B25, the binding signal was 0.347 KA relative to UGCAUGU. To B26 belongs 0.576 KA relative to UGCAUGU; to B27, 0.149 KA relative to UGCAUGU; to B28, 0.0526 KA relative to UGCAUGU. To B29 belongs 0.0561 KA relative to UGCAUGU; to B30, 0.119 KA relative to UGCAUGU. To B31 belongs 0.0921 KA relative to UGCAUGU.

Source of the values: paper PMC9911399, “Two distinct binding modes provide the RNA-binding protein RbFox with extraordinary sequence specificity”.
